According to PubChem BioAssay (NCATS):
Results filed as inconclusive are left out. Entries that show only a call come without a potency. A number with no mark means an inactive call. Activity calls are given as the source filed them. Calls follow the shape of the dose curve; as a rule, active = well fitted curve in the direction sought with a large enough effect; inconclusive = small, poorly fitted or top-dose-only effect, or another doubt; inactive = no such curve, though single readings can be large; an effect the other way counts as inactive or inconclusive.

Legend:
[1] = qHTS of pediatric cancer cell lines to identify multiple opportunities for drug repurposing: Confirmatory screen for SK-N-SH cells (AID 1347129);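 also: cells exposed to compound for 48 h before viability read; nearly all actives have a fitted effect of over 60% in size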; also: potency is read from the fitted curve at half-maximal effect
In short: (§1)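 Viability after 48 h compound treatment at 37C, 500-1,000 cells/well, read as ATP luminescence with CellTiter-Glo. Primary screens used 11-point (MIPE, 0.78 nM-46 µM) or 8-point (NPC, 0.59 nM-46 µM) final concentrations; follow-up screens used 11-point dilutions.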

[2] = test system: Zika virus NS2B-NS3 protease; assay: Primary screen GU AMC qHTS for Zika virus inhibitors (AID 1347154); also: nearly all actives have a fitted effect of over 70% in size; also: potency is read from the fitted curve at half-maximal effect
In short: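 Unlinked Zika NS2B hydrophilic domain–NS3 protease complex at 25 nM in 10 mM Tris-HCl pH 8.0, 0.01% Tween 20, with an AMC peptide substrate. Fluorescence change (340/450 nm) over 15 min at room temperature, normalized to controls, fitted to 4-parameter Hill.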

[3] = qHTS of pediatric cancer cell lines to identify multiple opportunities for drug repurposing: Confirmatory screen for Saos-2 cells (AID 1347127); also: nearly all actives have a fitted effect of over 60% in size; also: potency is read from the fitted curve at half-maximal effect
In short: as §1

[4] = qHTS of pediatric cancer cell lines to identify multiple opportunities for drug repurposing: Confirmatory screen for OHS-50 cells (AID 1347128);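 also: compound exposure lasted 48 h at 37 degrees C; nearly all actives have a fitted effect of over 55% in size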; also: potency is read from the fitted curve at half-maximal effect
In short: as §1

[5] = test system: Zika virus NS2B-NS3 protease (linked construct); assay: Confirmatory screen NINDS AMC qHTS for Zika virus inhibitors (AID 1347152); also: nearly all actives have a fitted effect of over 70% in size; also: potency is read from the fitted curve at half-maximal effect;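 as to activity change, negative = inhibition: AMC fluorescence gain from cleaved Bz-Nle-KRR-AMC substrate over 15 min; top concentration of the series differs between compounds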
In short: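 Concentration-response confirmation used the NINDS linked protease (NS2B hydrophilic domain joined to NS3 protease domain), 1 nM, with a 15-min compound preincubation. Substrate, Nle-KRR-AMC at 10 microM, was read by UV fluorescence before and after 15 min.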

Furin (Homo sapiens) = Furin (Homo sapiens) (UniProt P09958); assay: Furin counterscreen qHTS for Zika virus inhibitors (AID 1347149); also: nearly all actives have a fitted effect of over 70% in size; also: potency is read from the fitted curve at half-maximal effect;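 as to activity change, negative = inhibition: purified recombinant full-length human furin enzyme at 5 nM; fluorescence gain from furin cutting a BOC-RVRR-AMC peptide substrate over 15 min; top concentration of the series differs between compounds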
In short: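 Counterscreen measures cleavage of 2 microM BOC-RVRR-AMC, below its ~15 microM Km, by 5 nM full-length human furin at pH 7.0 after a 15-min compound preincubation. Inhibition derives from the 15-min fluorescence increase at 37C.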

[6] = test system: Zika virus NS2B-NS3 protease (unlinked complex); assay: Confirmatory screen GU AMC qHTS for Zika virus inhibitors (AID 1347153); also: nearly all actives have a fitted effect of over 70% in size; also: potency is read from the fitted curve at half-maximal effect
In short: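 Unlinked enzyme 25 nM, Tris pH 8.0/0.01% Tween 20; cpd 15 min RT, dark; + AMC substrate 10 µM (Km 18.3 µM); 340/450 nm read at t0 and 15 min; % inhibition → 4-param fit.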

[7] = biological target: N-terminal Xaa-Pro-Lys N-methyltransferase 1 (Homo sapiens) (UniProt Q9BV86); assay: qHTS Assay for Inhibitors of N-terminal methyltransferase 1 (NTMT1): LOPAC validation of the NTMT1 SAHH-coupled ThioGlo3 Assay (AID 1347143); also: potency is read from the fitted curve at half-maximal effect
In short: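 Steps: dispense 125nM NTMT1; pin-transfer test compounds at several concentrations, with 1uM RCC1-6 peptide as control; incubate 1 min; start with reagent holding 100uM SAM, 10uM SAHH, 15uM ThioGlo3; read at 0 and 30 min.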

[8] = test system: Zika virus NS2B-NS3 protease (unlinked); assay: Optimization of GU AMC qHTS for Zika virus inhibitors: Unlinked NS2B-NS3 protease assay (AID 1347151); also: series mostly up to about 52 µM; nearly all actives have a fitted effect of over 80% in size
In short: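 In this qHTS, compounds acted on 25 nM unlinked Zika NS2B–NS3 in pH 8.0 Tris/Tween buffer. Cleavage of an AMC peptide ran 15 min at room temperature, to about 20% conversion.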

[9] = Confirmatory screen GU Rhodamine qHTS for Zika virus inhibitors qHTS (AID 1347157); also: nearly all actives have a fitted effect of over 70% in size
In short: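 Noncovalent NS2B hydrophilic domain/NS3 protease complex (25 nM final) in 10 mM Tris-HCl pH 8.0, 0.01% Tween 20, preincubated 15 min with compounds (up to 114 microM), then 1.5 microM Rhodamine110 substrate. Fluorescence change over 15 min fitted to 4-parameter Hill.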

Chain of N-terminal Xaa-Pro-Lys N-methyltransferase 1 (Homo sapiens) (Q9BV86 whole entry, looked up): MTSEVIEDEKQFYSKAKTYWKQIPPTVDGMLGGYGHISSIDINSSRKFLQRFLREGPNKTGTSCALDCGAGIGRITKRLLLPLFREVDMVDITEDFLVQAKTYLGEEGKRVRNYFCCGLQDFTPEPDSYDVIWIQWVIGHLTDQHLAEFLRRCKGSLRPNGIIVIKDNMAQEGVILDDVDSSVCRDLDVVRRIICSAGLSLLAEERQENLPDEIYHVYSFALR
Chain of Furin (Homo sapiens) (P09958 whole entry, looked up): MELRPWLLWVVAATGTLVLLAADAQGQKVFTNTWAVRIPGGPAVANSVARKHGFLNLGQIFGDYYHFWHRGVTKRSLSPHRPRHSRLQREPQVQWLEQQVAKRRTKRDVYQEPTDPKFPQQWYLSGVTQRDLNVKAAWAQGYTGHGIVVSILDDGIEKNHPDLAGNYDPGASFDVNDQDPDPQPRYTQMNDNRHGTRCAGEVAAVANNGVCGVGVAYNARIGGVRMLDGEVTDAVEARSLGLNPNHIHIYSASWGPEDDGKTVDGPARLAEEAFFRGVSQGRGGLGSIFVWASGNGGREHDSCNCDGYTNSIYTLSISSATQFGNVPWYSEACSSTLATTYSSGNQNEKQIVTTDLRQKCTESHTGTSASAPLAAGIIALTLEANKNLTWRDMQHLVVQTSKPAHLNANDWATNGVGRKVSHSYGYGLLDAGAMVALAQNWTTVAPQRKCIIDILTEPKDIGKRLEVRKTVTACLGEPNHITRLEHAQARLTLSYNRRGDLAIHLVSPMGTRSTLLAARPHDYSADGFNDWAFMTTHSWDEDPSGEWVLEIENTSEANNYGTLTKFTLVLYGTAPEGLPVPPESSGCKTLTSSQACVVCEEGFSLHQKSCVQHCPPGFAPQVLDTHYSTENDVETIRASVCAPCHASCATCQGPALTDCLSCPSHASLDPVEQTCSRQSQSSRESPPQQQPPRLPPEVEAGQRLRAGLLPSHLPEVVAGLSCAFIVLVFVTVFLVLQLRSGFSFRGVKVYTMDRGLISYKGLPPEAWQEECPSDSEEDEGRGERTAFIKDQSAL

## O=[N+]([O-])c1ccc(O)c2ncccc12
[1]
  Potency: 9.35 µM (active)
[2]
  Potency: inactive

## CCC1(c2cnc[nH]2)Cc2ccccc2C1
[3]
  Potency: 9.27 µM (active)
[4]
  Potency: inactive
[1]
  Potency: inactive
[2]
  Potency: inactive

## C[C@]12CCC(=O)C=C1CC[C@@H]1[C@@H]2[C@@H](O)C[C@@]2(C)[C@H]1CC[C@]2(O)C(=O)COC(=O)CCC(=O)O
[3]
  Potency: inactive
[4]
  Potency: inactive
[1]
  Potency: inactive

## Nc1c2ccccc2nc2ccccc12
[4]
  Potency: 3.69 µM (active)
[1]
  Potency: 8.33 µM (active)
[2]
  Potency: 35.5 µM (active)

## CC(C)=CCC/C(C)=C/CC/C(C)=C/C(=O)OCC(=O)[C@@]1(O)CC[C@H]2[C@@H]3CCC4=CC(=O)C=C[C@]4(C)[C@H]3[C@@H](O)C[C@@]21C
[3]
  Potency: 18.5 µM (active)
[1]
  Potency: inactive

## C[C@H]1C[C@@H]2[C@H]([C@@H](O)C[C@@]3(C)[C@H]2CC[C@]3(O)C(=O)CO)[C@@]2(C)C=CC(=O)C=C12
[4]
  Potency: inactive
[1]
  Potency: inactive
[2]
  Potency: inactive

## CCOC(=O)O[C@]1(C(=O)OCCl)CC[C@H]2[C@@H]3CCC4=CC(=O)C=C[C@]4(C)[C@H]3[C@@H](O)C[C@@]21C
[4]
  Potency: inactive
[1]
  Potency: inactive
[2]
  Potency: inactive

## CCCC(=O)O[C@]1(C(=O)CCl)[C@@H](C)C[C@H]2[C@@H]3CCC4=CC(=O)C=C[C@]4(C)[C@@]3(F)C(=O)C[C@@]21C
[3]
  Potency: inactive
[4]
  Potency: inactive
[1]
  Potency: inactive
[2]
  Potency: inactive

## CCc1cc2cc(OC)c(OC)cc2c(Cc2ccccc2)n1
[3]
  Potency: inactive
[1]
  Potency: inactive
[2]
  Potency: inactive

## CCOC(=O)Cn1cccc1-c1nc(-c2ccc(OC)cc2)c(-c2ccc(OC)cc2)s1
[5]
  Potency: 24.1 µM (active)

## CCC(=O)O[C@H]1[C@H](O[C@@H]2[C@@H](C)[C@H](O[C@H]3C[C@@](C)(OC)[C@@H](O)[C@H](C)O3)[C@@H](C)C(=O)O[C@H](CC)[C@@](C)(O)[C@H](O)[C@@H](C)C(=O)[C@H](C)C[C@@]2(C)O)O[C@H](C)C[C@@H]1N(C)C
Furin (Homo sapiens)
  Potency: 34.1 µM (active)
[5]
  Potency: 13.6 µM (active)
[6]
  Potency: 19.2 µM (active)

## Clc1ccc2c(c1)N=C(N1CCNCC1)c1ccccc1N2
[7]
  Potency: inactive
[8]
  Potency: inactive
[2]
  Potency: inactive

## O=C(Oc1ccccc1)c1ccccc1O
[2]
  Potency: inactive

## COCCc1ccc(OCC2CO2)cc1 (stereo not drawn)
[2]
  Potency: inactive

## CC(=O)CC/C=C(\C)CC/C=C(\C)CC/C=C(\C)CCC=C(C)C
[2]
  Potency: inactive

## O=[N+]([O-])c1ccc(-c2nc(-c3ccc(F)cc3)c(-c3ccncc3)[nH]2)cc1
[8]
  Potency: inactive

## CCCCCCCCCCCCCCCCCCN(C)C
[2]
  Potency: inactive

## O=C(c1ccco1)N1CCNCC1
[2]
  Potency: inactive

## CCN1CCN(c2cc(-c3ccc(F)cc3)c3c(n2)CCCCCC3)CC1
[2]
  Potency: inactive

## Cn1cnc2c(NCc3ccccc3)nc(NCCO)nc21
[7]
  Potency: inactive
[8]
  Potency: inactive
[2]
  Potency: inactive

## CC1(C)O[C@@H]2C[C@H]3[C@@H]4C[C@H](F)C5=CC(=O)C=C[C@]5(C)[C@@]4(F)[C@@H](O)C[C@]3(C)[C@]2(C(=O)CO)O1
[2]
  Potency: inactive

## CCOC(=O)CN1CCCC1=O
[2]
  Potency: inactive

## CCCC(=O)Nc1ccc(O)c(C(C)=O)c1
[2]
  Potency: inactive

## O=c1[nH]c(=O)n([C@H]2O[C@H](CO)[C@@H](O)[C@@H]2O)cc1/C=C\Br
[2]
  Potency: inactive

## O=C(COCCOCCOCC(=O)Nc1c(I)cc(I)c(C(=O)O)c1I)Nc1c(I)cc(I)c(C(=O)O)c1I
Furin (Homo sapiens)
  Potency: inactive
[2]
  Potency: inactive
[9]
  Potency: inactive

## O=C1NC(c2cccc([N+](=O)[O-])c2)=CCN1c1ccccc1O
[7]
  Potency: 50.1 µM (active)
[8]
  Potency: inactive
[2]
  Potency: inactive

## O=C(CCCCC(=O)Nc1c(I)cc(I)c(C(=O)O)c1I)Nc1c(I)cc(I)c(C(=O)O)c1I
Furin (Homo sapiens)
  activity change, negative = inhibition: 9.18% [at 18.8 µM]
[2]
  Potency: inactive
[9]
  Potency: inactive

## CCS(=O)(=O)c1ccc(OC)c(C(=O)OC)c1
[2]
  Potency: inactive

## CN=C(N)NC(=O)Nc1c(C)cccc1C
[2]
  Potency: inactive

## NC(N)=NCCCCN=C(N)N
[7]
  Potency: inactive
[8]
  Potency: inactive
[2]
  Potency: inactive

## C/C=C(/C(=C/C)c1ccc(OC(C)=O)cc1)c1ccc(OC(C)=O)cc1
[2]
  Potency: inactive

## Nc1ccc(C(=O)N2CC3CC(CN(Cc4ccccc4)C3)C2)cc1
[2]
  Potency: inactive

## CCN1CCCC1CN (stereo not drawn)
[2]
  Potency: inactive

## COc1ccc(CCC(C)=O)cc1
[2]
  Potency: inactive

## Cc1cccc(C)c1NC(=O)c1ccc(N)cc1
[2]
  Potency: inactive

## Oc1cccc2[nH]ccc12
[2]
  Potency: inactive

## O=C(Nc1ccc(S(=O)(=O)N2CCOCC2)cc1)c1cc(Cl)ccc1NS(=O)(=O)c1ccc(Cl)s1
Furin (Homo sapiens)
  Potency: 21.5 µM (active)
[5]
  Potency: 17.1 µM (active)
[6]
  Potency: 17.1 µM (active)
[2]
  Potency: 14.4 µM (active)

## COc1ccccc1N1CCN(CCN2C(=O)CC3(CCCC3)CC2=O)CC1
[7]
  Potency: 56.2 µM (active)
[8]
  Potency: inactive
[2]
  Potency: inactive

## N[C@@H](Cc1cc(I)c(O)c(I)c1)C(=O)O
Furin (Homo sapiens)
  Potency: inactive
[5]
  Potency: inactive
[6]
  Potency: inactive

## Cc1ccc2c(Cl)cc(Cl)c(O)c2n1
[2]
  Potency: inactive

## COC(=O)C1=CO[C@@H](O)[C@@H]2C(CO)=CC[C@H]12
[7]
  Potency: inactive
[8]
  Potency: inactive

## COc1cccc2c1[C@@H]1CN(CCCCn3c(=O)[nH]c4c(sc5ncc(-c6ccccc6)nc54)c3=O)C[C@@H]1CO2
[8]
  Potency: inactive

## CCO[C@H](Cc1ccc(OCCc2ccc(OS(C)(=O)=O)cc2)cc1)C(=O)O
[2]
  Potency: inactive
